KinaseGlo FLuc: blocks Kinase-Glo luciferase, a counter-screen artifact; Q27757; 200,000 tested, 0.28% active; Kinase-Glo luciferase, ATP luminescence, 8 min; Potency, µM (doses to about 38.3 µM), without a hit: top-dose activity change, negative = inhibition, most hits filed as inhibitors; active means well fitted inhibition curve with a large enough effect; inconclusive means small, poorly fitted or top-dose-only effect; further: potency means the concentration at half of the fitted maximal effect; nearly all actives have a fitted effect of over 60% in size
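Compound is pinned into ATP-containing buffer (10 uM ATP, imidazole pH 7.2, 7 mM MgCl2). Kinase-Glo luciferase reagent is then added. Light output is recorded following an 8-min room-temperature incubation.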
KCNH2 3.1 inh: inhibitors of human KCNH2 3.1 potassium channel isoform. U2OS KCNH2 3.1, thallium flux FluxOr; active compounds read low. activity change, % (tested at about 1.8 µM). 340,000 tested, 0.95% active;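 active means maximum activity change below -70%; inconclusive means maximum activity change from -70% to -50%; inactive means maximum activity change above -50%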;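 further: thallium influx rate constant from kinetic fluorescence after stimulation buffer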
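Steps: virus added to U2OS suspension (4 h, RT, dark); medium with 10% FBS added, cells plated, 37 C overnight; FluxOr/Red40 loading buffer 45 min RT; stimulation buffer, 2 min kinetic read; rate constant normalized.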
KCNH2 WT inh: inhibitors of human wildtype KCNH2 potassium channel | Q12809 | U2OS, BacMam KCNH2, thallium flux FluxOr; active compounds read low | AID 720551 | 340,000 tested, 0.37% active | activity change, % at 1.84 µM;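 active means maximum activity change below -70%; inconclusive means maximum activity change between -70% and -50%; inactive means maximum activity change above -50%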
Target sequence (Q12809 whole entry, looked up): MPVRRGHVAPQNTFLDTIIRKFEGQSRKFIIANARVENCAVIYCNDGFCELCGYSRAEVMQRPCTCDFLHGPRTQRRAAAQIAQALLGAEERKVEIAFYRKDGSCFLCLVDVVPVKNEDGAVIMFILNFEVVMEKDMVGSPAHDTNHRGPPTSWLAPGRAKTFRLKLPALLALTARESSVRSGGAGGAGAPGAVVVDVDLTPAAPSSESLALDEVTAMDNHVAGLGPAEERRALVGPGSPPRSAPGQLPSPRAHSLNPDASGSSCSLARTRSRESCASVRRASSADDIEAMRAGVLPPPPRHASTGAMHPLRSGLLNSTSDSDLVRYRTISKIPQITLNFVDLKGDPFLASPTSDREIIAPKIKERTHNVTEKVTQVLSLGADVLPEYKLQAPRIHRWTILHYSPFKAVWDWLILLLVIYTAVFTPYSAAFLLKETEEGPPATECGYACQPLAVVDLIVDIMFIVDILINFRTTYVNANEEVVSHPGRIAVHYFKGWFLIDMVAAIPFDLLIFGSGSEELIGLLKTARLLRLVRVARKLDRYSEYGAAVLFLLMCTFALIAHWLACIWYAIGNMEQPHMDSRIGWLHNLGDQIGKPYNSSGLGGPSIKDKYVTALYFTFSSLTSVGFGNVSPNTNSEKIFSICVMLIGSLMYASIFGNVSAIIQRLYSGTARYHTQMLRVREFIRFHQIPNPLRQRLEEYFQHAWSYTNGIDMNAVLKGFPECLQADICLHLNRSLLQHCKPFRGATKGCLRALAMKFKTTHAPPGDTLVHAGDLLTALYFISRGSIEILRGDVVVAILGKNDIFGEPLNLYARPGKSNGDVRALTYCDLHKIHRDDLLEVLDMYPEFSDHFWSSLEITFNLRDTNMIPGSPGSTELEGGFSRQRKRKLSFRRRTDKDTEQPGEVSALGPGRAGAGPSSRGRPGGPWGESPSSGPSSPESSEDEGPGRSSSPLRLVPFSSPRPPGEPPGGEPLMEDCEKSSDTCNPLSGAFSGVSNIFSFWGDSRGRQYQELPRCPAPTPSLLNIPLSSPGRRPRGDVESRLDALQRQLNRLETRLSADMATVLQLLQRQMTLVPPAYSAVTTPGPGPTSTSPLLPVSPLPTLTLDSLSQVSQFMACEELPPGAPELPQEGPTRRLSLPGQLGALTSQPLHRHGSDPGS
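U2OS cells transduced with wild-type KCNH2 virus are loaded with FluxOr dye for 45 min, and thallium flux is measured in kinetic reads before and after stimulation buffer. Rate constants are normalized to DMSO controls.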
The depositor's hits bear a star; ? = inconclusive; / = no result shown; [ ] = another dose, or the depositor's remark. The list is not random: actives were taken first. Their share in the collection is about 1.2%. On the % scale 0 is the no-effect control and ±100 the full control effect.

SMILES | KinaseGlo FLuc | KCNH2 3.1 inh | KCNH2 WT inh
OC(CN1CCN(Cc2ccccc2)CC1)c1ccccc1 (configuration not stated) | 0.3% | 5.6 | 10.7
O=C(Nc1nc2ccccc2[nH]1)C1CCCO1 (configuration not stated) | -12.6% | -8.7 | 15.6
COc1ccc2c(c1)O[C@H](c1ccc3c(c1)OCO3)[C@@H](OC(=O)NCCc1ccc(OC)c(OC)c1)C2=O | 1.7% | / | /
O=C(O)[C@@H]1[C@@H]2C[C@H]3c4[nH]c5ccccc5c4CCN3C[C@@H]2CC[C@@H]1O | -1.1%[17.1 µM] | / | /
O=C(/C=C/c1ccc(O)cc1)c1cccs1 | 5.62µM* | / | /
COc1ccc2nc(Nc3ccccc3OC)sc2c1 | 11.2µM* | 4.7 | 0.5
COc1ccc(NC(=O)CN2CCc3ccccc3C2)c(OC)c1 | / | 0.3 | -246.6*
C[C@@H]1CCCCO[C@H](CN(C)S(=O)(=O)c2cccs2)[C@H](C)CN([C@@H](C)CO)C(=O)c2cc(NC(=O)NC3CCCCC3)ccc2O1 | / | -98.5* | -9.2
C[C@@H]1CN([C@H](C)CO)C(=O)c2cc(NC(=O)c3ccncc3)ccc2O[C@@H]1CN(C)C(=O)Nc1ccccc1 | / | 7.2 | 0.6
O=C(CCCCCBr)N1CCC(CC2CC(c3ccc(Cl)cc3)=NO2)(C(=O)NCC2CCCCC2)CC1 (configuration not stated) | / | ? | -95.4*
C=CCOC(=O)C(C#N)c1nc2ccccc2nc1N1CCN(Cc2ccc3c(c2)OCO3)CC1 (configuration not stated) | -2.3% | -103.3* | -110.9*
COc1ccc(Cl)cc1NC(=O)CN(C)C(=O)CN1C(=O)NC(C)(c2ccc3ccccc3c2)C1=O (configuration not stated) | / | -89.1* | -7.1
Cc1cc(C)c(S(=O)(=O)N2CC=C(c3ccccc3)CC2)c(C)c1 | / | 4.0 | -25.9
CS(=O)(=O)N1CCN(C(=O)COc2ccccc2)CC1 | -2.0% | -12.7 | 3.4
Cc1ccsc1C(=O)C1CCCN(Cc2cccn2-c2ccc(Cl)cn2)C1 (configuration not stated) | / | -14.8 | -106.5*
O=C(O)c1cccc(NS(=O)(=O)c2ccc(-c3ccc(S(=O)(=O)Nc4cccc(C(=O)O)c4)cc3)cc2)c1 | 1.5% | -8.3 | -7.7
CCc1nnc(NS(=O)(=O)c2ccc(N=Cc3c(C)[nH]n(-c4ccc(C)c(C)c4)c3=O)cc2)s1 | 2µM* | -1.5 | -3.3
CC(=O)NCc1ccc(-c2csc(NC(=O)CCc3nc4ccccc4c(=O)[nH]3)n2)s1 | / | 4.4 | -2.1
Cc1ccc(C(=O)N/C(=C\c2cccc([N+](=O)[O-])c2)C(=O)NCc2ccncc2)cc1 | 0.5% | -86.3* | 10.6
COc1ccc2cc(-c3cc(C(=O)O)c4ccccc4n3)ccc2c1 | 7.94µM* | -2.5 | -22.0
O=C(Nc1ccc2c(c1)OCO2)c1ccccn1 | / | 17.0 | 0.5
O=[N+]([O-])c1ccccc1-c1ccc(C(=S)N2CCN(c3ccccc3)CC2)o1 | / | 12.1 | -16.1
Cc1cccc(N2C(=O)C(O)=C(C(=O)c3cccs3)C2c2ccc(F)cc2)n1 (configuration not stated) | -1.0% | -21.3 | -226.8*
COc1ccc(S(=O)(=O)N(C)CC(=O)N2CCCCCC2)cc1 | / | 7.5 | -17.9
NC(=O)c1ccc(NC(=O)c2ccc(CN3CCOCC3)cc2)cc1 | -3.7% | -2.8 | -8.0
SMILES | KinaseGlo FLuc | KCNH2 3.1 inh | KCNH2 WT inh
CN1CCC(CC(C(=O)N2CCCC2)(c2ccccc2)c2ccccc2)C1 (configuration not stated) | / | 8.6 | 4.9
COC(=O)[C@@]1(Cc2ccccc2)[C@H]2c3cc(C(=O)N4CCCC4)n(CC4CC4)c3C[C@H]2CN1C(=O)c1ccccc1 | 0.1% | / | /
COc1cccc(NC(=O)C(=O)NCCCN2CCCC2=O)c1 | / | 13.1 | -4.0
CN(Cc1ccc(C(C)(C)C)cc1)Cc1cccc2ccccc12 | 1.7%[39.9 µM] | / | /
COc1ccc(NC(=O)N(C)C[C@H]2OCc3cnnn3CCCC(=O)N([C@@H](C)CO)C[C@H]2C)c(OC)c1 | / | -15.3 | 4.2
O=[N+]([O-])c1ccc(C(O)CN2CCN(Cc3ccccc3)CC2)cc1 (configuration not stated) | / | -70.4* | -16.2
COc1cc2c(C)nc3c(c(C)nn3-c3ccccc3)c2cc1OC | 1.1% | -80.8* | 17.7
CCN(CC(=O)Nc1ccc(OC)cc1)C(=O)Cc1cccs1 | / | -151.5* | 0.0
Cc1cccc(NC(=S)NCc2ccccc2)c1C | / | 1.5 | 6.3
Cc1cc(C)nc(N/N=C/c2sccc2C)n1 | -26.7% | 5.0 | 16.8
CC(Oc1cccc(Br)c1)C(=O)NNC(=O)c1ccccn1 (configuration not stated) | / | 5.7 | -5.5
CN(CC(=O)Nc1ccc(N2CCOCC2)cc1)CC(=O)Nc1ccc(N2CCOCC2)cc1 | / | 6.4 | -30.3
CCOC(=O)c1ccc(S(=O)(=O)N2CCC(C(=O)NCC3COc4ccccc4O3)CC2)cc1 (configuration not stated) | / | -7.0 | 19.6
COc1ccc(NC(=O)CN2CC(C)OC(C)C2)cc1Cl (configuration not stated) | -0.6% | 7.6 | -2.6

Compound activity deposited in PubChem by National Center for Advancing Translational Sciences (NCATS).
